According to PubChem BioAssay AID743315 (Broad Institute, 2014):
Results with a measured potency or affinity are listed apart. Calls of active or inactive are those of the source.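 The calls were made as follows: active = cell killing, with a fitted active concentration at or below twice the top valid dose tested; inconclusive = flat curve with moderate cell loss, or an unreliable fit; inactive = effect in the rising direction, plus the rest.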

Test: loss of HEK293T viability via ATP – cell-based, plate reader, dry powder, set 10, cytotoxicity control, dose response (AID 743315)
Details: CellTiter-Glo ATP luminescence, 72 h; series mostly up to 26 µM; activity change, negative = cytotoxicity: at the top concentration

SMILES | outcome | activity change, negative = cytotoxicity
S=c1[nH]c2cccc(Cl)c2n1CCOc1ccccc1 | inactive | –
Cc1cccc(OCCn2c(=S)[nH]c3ccccc32)c1C | – | 6.98% (inactive)
Cc1ccc(C(C)C)c(OCCn2c(=S)[nH]c3ccc(Cl)cc32)c1 | – | 25% (inactive)
COc1ccccc1OCCn1c(=S)[nH]c2ccccc21 | – | 16.7% (inactive)
Cc1ccc(OCCn2cnc3ccccc32)c(C(C)C)c1 | – | -41.6% (inactive)
